Data taken from PubChem BioAssay (Tox21).
Inconclusive results are not listed. Calls of active or inactive are those of the source. The call rests on the fitted dose curve; in most records, active means well fitted curve in the direction sought with a large enough effect in the repeat runs; inconclusive means weak or mixed curves; inactive means no such curve, though single readings can be large; an effect the other way counts as inactive or inconclusive.

Tests used:
[1] = Caspase-3/7 induction in HepG2 cells by small molecules, qHTS assay (AID 1346978); further: nearly all actives have a fitted effect of over 15% in size
Procedure, shortened: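 Wild-type HepG2 cells, 2,000/well, settled 5 hr at 37 C and 5% CO2, then compound-treated for 17 hr; caspase-3/7 activity read by luminescent Caspase-Glo 3/7 after 30 min at room temperature.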

[2] = Caspase-3/7 induction in CHO-K1 cells by small molecules, qHTS cell viability counter screen (AID 1346979); further: nearly all actives have a fitted effect of over 35% in size; further: potency means the concentration at half of the fitted maximal effect
Procedure, shortened: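 Cytotoxicity counter screen: CellTiter-Fluor added to compound-treated wild-type CHO-K1 cells at 16 h (37C, 5% CO2), fluorescence measured 1 h later; same wells as caspase-3/7 measurement.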

[3] = Caspase-3/7 induction in CHO-K1 cells by small molecules, qHTS assay (AID 1346980); further: nearly all actives have a fitted effect of over 15% in size
Procedure, shortened: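 Wild-type CHO-K1 cells exposed to compounds for 17hr at 37 C, 5% CO2. Caspase-3/7 activity then measured by Caspase-Glo 3/7 luminescence after 30min at room temperature.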

[4] = Caspase-3/7 induction in HepG2 cells by small molecules, qHTS cell viability counter screen (AID 1346981); further: nearly all actives have a fitted effect of over 30% in size; further: potency means the concentration at half of the fitted maximal effect
Procedure, shortened: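 Treatment of HepG2 cells with DMSO-delivered compounds ran 16 hr at 37 C following a 5-hr pre-incubation of 2,000 cells/well. CellTiter-Fluor fluorescence, read after 1 hr, served as the viability measure in a qHTS format.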

[5] = target: Cytochrome P450 2D6 (Homo sapiens) (UniProt P10635); test: Cytochrome P450 Family 2 Subfamily D Member 6 (CYP2D6) small molecule antagonists: luciferase reporter qHTS assay (AID 1671196); further: nearly all actives have a fitted effect of over 50% in size; further: potency means the concentration at half of the fitted maximal effect
Procedure, shortened: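 Chemicals tested for interference with CYP2D6 activity; proluciferin substrate, NADPH regeneration, 1 h at room temperature, luminescent detection.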

[6] = target: Cytochrome P450 1A2 (Homo sapiens) (UniProt P05177); test: Cytochrome P450 Family 1 Subfamily A Member 2 (CYP1A2) small molecule antagonists: luciferase reporter qHTS assay (AID 1671199); further: nearly all actives have a fitted effect of over 50% in size; further: potency means the concentration at half of the fitted maximal effect
Procedure, shortened: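 Read-out is luminescence from luciferin detection reagent (20 min) proportional to CYP1A2 activity; compounds in DMSO preincubated 10 min with enzyme and proluciferin substrate, then NADPH regeneration solution, 1 h, room temperature.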

[7] = target: Voltage-gated inwardly rectifying potassium channel KCNH2 (Homo sapiens) (UniProt Q12809); test: Human Ether-a-go-go-Related Gene (hERG) channel small molecule antagonists: fluorescence cell-based qHTS assay (AID 1671200); further: nearly all actives have a fitted effect of over 50% in size; further: potency means the concentration at half of the fitted maximal effect
Procedure, shortened: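 Thallium flux as potassium surrogate: FluxOR II dye loaded 1 h at room temperature into hERG-expressing U2OS cells, then stimulus buffer added after 10 min. Kinetic 480 nm excitation/540 nm emission read, 2 min.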

[8] = target: Cytochrome P450 3A4 (Homo sapiens) (UniProt P08684); test: Cytochrome P450 Family 3 Subfamily A Member 4 (CYP3A4) small molecule antagonists: luciferase reporter qHTS assay (AID 1671201); further: nearly all actives have a fitted effect of over 50% in size; further: potency means the concentration at half of the fitted maximal effect
Procedure, shortened: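 Recombinant human CYP3A4 converts a proluciferin substrate to luciferin over 1 h at room temperature after NADPH regeneration solution is added (compound preincubated 10 min); detection reagent stops reaction, luminescence read 20 min later as relative units.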

[9] = target: Nuclear receptor subfamily 1 group I member 2 (Homo sapiens) (UniProt O75469); test: Human pregnane X receptor (PXR) small molecule agonists, qHTS assay (AID 1346982); further: nearly all actives have a fitted effect of over 35% in size; further: potency means the concentration at half of the fitted maximal effect
Procedure, shortened: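 Stable HepG2 line reporting PXR-mediated CYP3A4 expression via luciferase. Treatment: 24 hr with compounds in DMSO at 37 C. Detection: ONE-Glo luminescence.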

[10] = target: Cytochrome P450 2C19 (Homo sapiens) (UniProt P33261); test: Cytochrome P450 Family 2 Subfamily C Member 19 (CYP2C19) small molecule antagonists: luciferase reporter qHTS assay (AID 1671197); further: nearly all actives have a fitted effect of over 65% in size; further: potency means the concentration at half of the fitted maximal effect
Procedure, shortened: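 First, compounds are pinned into enzyme-substrate mix and held 10 min at room temperature. Second, NADPH regeneration solution is added and plates incubate 1 h at 37C. Third, detection reagent is added and luminescence read after 20 min.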

[11] = target: Cytochrome P450 2C9 (Homo sapiens) (UniProt P11712); test: Cytochrome P450 Family 2 Subfamily C Member 9 (CYP2C9) small molecule antagonists: luciferase reporter qHTS assay (AID 1671198); further: nearly all actives have a fitted effect of over 50% in size; further: potency means the concentration at half of the fitted maximal effect
Procedure, shortened: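 P450-Glo proluciferin substrate with CYP2C9 enzyme; 10 min RT preincubation, then NADPH regeneration 1 h at 37C; luciferin detection reagent 20 min RT, luminescence in relative luminescence units.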

[12] = target: Nuclear receptor subfamily 1 group I member 2 (Rattus norvegicus) (UniProt Q9R1A7); test: Rat pregnane X receptor (rPXR) activation by small molecules, qHTS assay (AID 1346983); conditions: rPXR luciferase reporter cells, One-Glo luminescence, 24 h; max activation: stronger effect = higher value; further: nearly all actives have a fitted effect of over 20% in size; further: potency means the concentration at half of the fitted maximal effect
Procedure, shortened: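 Cell-based rPXR activation assay: rPXR cells, 2,000 per well, rested 5hr at 37 C, then exposed to compounds in DMSO for 24 hr at 37 C. Luciferase activity read by One-Glo luminescence after 30 min at room temperature.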

[13] = target: Nuclear receptor subfamily 1 group I member 2 (Homo sapiens) (UniProt O75469); test: CYP3A4 induction through human pregnane X receptor (PXR) by small molecules, qHTS assay (AID 1346984); further: nearly all actives have a fitted effect of over 40% in size
Procedure, shortened: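 After 24 h at 37C with compound, DPX-2 cells (HepG2, co-transfected PXR response element and CYP3A4 promoter-luciferase) got 3uM final P450-Glo Luciferin-IPA for 3 h; One-Glo luminescence followed.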

[14] = target: Nuclear receptor subfamily 1 group I member 2 (Homo sapiens) (UniProt O75469); test: Human pregnane X receptor (PXR) activation by small molecules, qHTS assay (AID 1346985); further: nearly all actives have a fitted effect of over 40% in size
Procedure, shortened: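 DPX-2 cells (HepG2 co-transfected with a PXR response element and a CYP3A4-promoter luciferase construct) were seeded at 2,000 per well, rested 5 hr at 37C, then exposed to DMSO-dissolved compounds for 24 hr. Activation was read as luciferase luminescence.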
On the % scale 0 is the no-effect control and ±100 the full control effect.

Sequence of Voltage-gated inwardly rectifying potassium channel KCNH2 (Homo sapiens) (Q12809 whole entry, looked up): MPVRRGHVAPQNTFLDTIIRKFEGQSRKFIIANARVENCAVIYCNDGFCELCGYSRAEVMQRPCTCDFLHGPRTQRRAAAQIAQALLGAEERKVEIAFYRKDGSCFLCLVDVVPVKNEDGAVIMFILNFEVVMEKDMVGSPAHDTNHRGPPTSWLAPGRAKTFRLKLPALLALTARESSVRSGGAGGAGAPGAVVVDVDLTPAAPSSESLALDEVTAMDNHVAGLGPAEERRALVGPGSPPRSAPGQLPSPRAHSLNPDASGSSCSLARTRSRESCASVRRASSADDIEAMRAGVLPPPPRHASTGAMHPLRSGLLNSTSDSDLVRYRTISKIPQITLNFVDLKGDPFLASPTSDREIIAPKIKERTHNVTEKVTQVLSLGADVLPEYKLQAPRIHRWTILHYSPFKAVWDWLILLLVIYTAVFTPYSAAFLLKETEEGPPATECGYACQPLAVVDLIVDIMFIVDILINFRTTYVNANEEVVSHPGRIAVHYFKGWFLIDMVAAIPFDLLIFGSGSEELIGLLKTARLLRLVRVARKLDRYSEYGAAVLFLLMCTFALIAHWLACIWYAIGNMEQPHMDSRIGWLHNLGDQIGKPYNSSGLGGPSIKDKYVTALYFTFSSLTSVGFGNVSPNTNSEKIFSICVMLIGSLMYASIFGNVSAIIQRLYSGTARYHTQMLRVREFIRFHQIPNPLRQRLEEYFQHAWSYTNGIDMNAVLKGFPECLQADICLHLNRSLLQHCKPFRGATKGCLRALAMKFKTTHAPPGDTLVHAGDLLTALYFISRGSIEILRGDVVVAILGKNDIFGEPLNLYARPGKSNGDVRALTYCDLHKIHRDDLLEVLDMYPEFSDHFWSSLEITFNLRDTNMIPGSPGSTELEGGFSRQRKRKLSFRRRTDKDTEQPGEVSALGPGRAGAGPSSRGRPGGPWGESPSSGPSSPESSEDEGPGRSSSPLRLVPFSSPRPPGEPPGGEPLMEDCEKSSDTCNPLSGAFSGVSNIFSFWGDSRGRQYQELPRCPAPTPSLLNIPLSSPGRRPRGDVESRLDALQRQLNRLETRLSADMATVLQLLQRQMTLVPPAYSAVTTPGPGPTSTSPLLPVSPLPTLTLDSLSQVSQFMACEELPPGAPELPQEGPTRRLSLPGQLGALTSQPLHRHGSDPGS
Sequence of Cytochrome P450 2C19 (Homo sapiens) (P33261 whole entry, looked up): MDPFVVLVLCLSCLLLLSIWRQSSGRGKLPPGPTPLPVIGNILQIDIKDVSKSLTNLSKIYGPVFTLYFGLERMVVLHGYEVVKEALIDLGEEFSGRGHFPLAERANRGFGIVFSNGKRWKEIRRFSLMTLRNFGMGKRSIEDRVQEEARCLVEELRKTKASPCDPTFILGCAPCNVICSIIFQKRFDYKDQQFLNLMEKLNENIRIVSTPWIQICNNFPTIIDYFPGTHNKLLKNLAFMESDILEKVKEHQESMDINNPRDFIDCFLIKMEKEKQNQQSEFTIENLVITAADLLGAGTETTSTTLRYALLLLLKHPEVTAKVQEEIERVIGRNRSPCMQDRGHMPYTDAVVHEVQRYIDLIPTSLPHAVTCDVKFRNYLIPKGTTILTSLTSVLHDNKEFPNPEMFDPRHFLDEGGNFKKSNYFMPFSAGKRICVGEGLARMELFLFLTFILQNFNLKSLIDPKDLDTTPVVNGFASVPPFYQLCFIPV
Sequence of Cytochrome P450 3A4 (Homo sapiens) (P08684 whole entry, looked up): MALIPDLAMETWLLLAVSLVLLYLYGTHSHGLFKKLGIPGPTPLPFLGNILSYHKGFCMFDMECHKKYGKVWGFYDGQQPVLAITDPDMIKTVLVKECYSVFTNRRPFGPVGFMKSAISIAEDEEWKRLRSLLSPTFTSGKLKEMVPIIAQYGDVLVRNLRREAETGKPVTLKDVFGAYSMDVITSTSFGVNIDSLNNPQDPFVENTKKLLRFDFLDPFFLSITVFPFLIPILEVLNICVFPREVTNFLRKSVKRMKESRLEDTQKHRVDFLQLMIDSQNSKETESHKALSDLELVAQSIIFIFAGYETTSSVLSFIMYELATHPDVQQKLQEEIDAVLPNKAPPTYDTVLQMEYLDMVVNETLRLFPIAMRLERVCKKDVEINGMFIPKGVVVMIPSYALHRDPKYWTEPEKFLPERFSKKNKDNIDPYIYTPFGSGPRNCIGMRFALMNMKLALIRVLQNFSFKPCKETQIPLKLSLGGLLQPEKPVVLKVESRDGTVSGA
Sequence of Cytochrome P450 1A2 (Homo sapiens) (P05177 whole entry, looked up): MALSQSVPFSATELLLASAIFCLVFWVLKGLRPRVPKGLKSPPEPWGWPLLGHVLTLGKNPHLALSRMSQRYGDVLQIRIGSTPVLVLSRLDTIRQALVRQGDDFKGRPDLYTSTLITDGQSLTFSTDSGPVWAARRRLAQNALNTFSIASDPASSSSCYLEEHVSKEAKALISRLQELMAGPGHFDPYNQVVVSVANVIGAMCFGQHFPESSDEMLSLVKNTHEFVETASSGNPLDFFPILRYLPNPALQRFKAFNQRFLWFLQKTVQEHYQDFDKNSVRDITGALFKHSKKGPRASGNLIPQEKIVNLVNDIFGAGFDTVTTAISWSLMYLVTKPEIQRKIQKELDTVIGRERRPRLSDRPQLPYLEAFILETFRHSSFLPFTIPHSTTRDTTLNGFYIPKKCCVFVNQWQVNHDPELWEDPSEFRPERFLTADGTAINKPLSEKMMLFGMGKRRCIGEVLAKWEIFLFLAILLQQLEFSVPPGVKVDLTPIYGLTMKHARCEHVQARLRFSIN
Sequence of Cytochrome P450 2D6 (Homo sapiens) (P10635 whole entry, looked up): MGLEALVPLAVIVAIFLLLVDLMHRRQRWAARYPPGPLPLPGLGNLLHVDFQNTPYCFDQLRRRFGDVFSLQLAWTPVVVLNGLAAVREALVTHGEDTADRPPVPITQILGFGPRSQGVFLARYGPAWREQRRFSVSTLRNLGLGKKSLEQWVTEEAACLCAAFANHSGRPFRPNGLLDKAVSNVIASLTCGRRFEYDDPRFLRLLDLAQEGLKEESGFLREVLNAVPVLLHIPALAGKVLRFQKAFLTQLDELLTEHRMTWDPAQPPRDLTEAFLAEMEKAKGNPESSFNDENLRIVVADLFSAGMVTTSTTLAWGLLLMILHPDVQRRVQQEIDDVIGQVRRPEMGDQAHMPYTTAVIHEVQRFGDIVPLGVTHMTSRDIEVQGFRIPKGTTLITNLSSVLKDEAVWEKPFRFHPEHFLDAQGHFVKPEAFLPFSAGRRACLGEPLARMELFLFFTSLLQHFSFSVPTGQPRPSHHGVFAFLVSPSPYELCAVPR
Sequence of Cytochrome P450 2C9 (Homo sapiens) (P11712 whole entry, looked up): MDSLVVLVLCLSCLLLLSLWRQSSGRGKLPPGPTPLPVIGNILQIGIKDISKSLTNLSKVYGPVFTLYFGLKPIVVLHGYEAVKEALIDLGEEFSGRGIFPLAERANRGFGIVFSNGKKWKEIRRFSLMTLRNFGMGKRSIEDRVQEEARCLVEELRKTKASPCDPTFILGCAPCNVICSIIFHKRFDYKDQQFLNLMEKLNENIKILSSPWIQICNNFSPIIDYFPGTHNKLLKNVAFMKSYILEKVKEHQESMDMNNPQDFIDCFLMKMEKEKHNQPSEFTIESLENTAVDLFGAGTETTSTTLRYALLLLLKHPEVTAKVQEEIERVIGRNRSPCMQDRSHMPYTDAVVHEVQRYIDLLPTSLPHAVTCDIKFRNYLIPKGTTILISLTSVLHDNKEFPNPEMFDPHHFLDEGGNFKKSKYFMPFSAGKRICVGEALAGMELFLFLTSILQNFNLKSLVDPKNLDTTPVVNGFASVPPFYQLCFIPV
Sequence of Nuclear receptor subfamily 1 group I member 2 (Homo sapiens) (O75469 whole entry, looked up): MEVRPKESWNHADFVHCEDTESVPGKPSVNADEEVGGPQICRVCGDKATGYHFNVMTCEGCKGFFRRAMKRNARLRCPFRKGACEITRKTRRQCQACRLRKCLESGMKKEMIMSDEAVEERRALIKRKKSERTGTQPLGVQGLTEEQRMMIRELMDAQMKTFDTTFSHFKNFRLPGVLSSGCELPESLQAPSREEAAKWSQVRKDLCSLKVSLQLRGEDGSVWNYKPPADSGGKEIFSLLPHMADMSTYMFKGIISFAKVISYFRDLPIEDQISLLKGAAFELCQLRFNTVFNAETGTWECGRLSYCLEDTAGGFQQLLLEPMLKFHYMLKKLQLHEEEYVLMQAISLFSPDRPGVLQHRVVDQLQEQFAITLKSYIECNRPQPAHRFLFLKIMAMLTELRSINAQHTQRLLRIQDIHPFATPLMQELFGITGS
Sequence of Nuclear receptor subfamily 1 group I member 2 (Rattus norvegicus) (Q9R1A7 whole entry, looked up): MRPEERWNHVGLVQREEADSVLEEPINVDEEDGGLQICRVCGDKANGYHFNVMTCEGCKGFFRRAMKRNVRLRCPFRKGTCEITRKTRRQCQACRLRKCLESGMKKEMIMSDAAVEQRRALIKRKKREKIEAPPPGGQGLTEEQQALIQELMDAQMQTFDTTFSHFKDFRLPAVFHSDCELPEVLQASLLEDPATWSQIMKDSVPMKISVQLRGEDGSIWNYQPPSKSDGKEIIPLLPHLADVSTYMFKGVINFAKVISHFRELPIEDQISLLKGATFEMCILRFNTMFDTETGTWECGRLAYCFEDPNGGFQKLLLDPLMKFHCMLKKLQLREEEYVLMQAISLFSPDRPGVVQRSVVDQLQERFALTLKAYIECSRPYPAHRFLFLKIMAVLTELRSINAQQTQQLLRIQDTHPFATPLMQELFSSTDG

Nc1ccc(NC(=O)c2ccc(N)cc2)cc1
active: Potency [8] 5.65 µM
inactive: Potency [1] | Potency [2] | outcome [3] | Potency [4] | Potency [5] | Potency [6] | Potency [7]

CN1CCCN(C(c2ccccc2)c2ccc(Cl)cc2)CC1 (centres undefined)
active: Potency [2] 26.6 µM | Potency [4] 23.7 µM | Potency [5] 0.49 µM | Potency [7] 1.9 µM
inactive: outcome [3] | Potency [9] | Potency [10] | Potency [11] | Potency [6]

CCN(CC)C(=O)/C(C#N)=C/c1cc(O)c(O)c([N+](=O)[O-])c1
inactive: Potency [1] | outcome [3] | max activation [12] -6.1% | Potency [13] | Potency [14] | Potency [10] | Potency [6] | Potency [7]
active: Potency [2] 26.6 µM | Potency [4] 29.8 µM | Potency [11] 0.195 µM

CC(C)c1ccc(C(=O)N=C(N)N)cc1S(C)(=O)=O
active: Potency [6] 44.4 µM
inactive: Potency [1] | Potency [2] | outcome [3] | Potency [4] | Potency [11] | Potency [7] | Potency [8]

COc1cc(OC)c2ccc(=O)oc2c1
active: Potency [6] 7.96 µM | Potency [8] 39.9 µM
inactive: Potency [1] | outcome [3] | Potency [4] | Potency [7]

CC(C)N=C=NC(C)C
inactive: Potency [1] | Potency [2] | outcome [3] | Potency [4] | Potency [9] | Potency [10] | Potency [11] | Potency [6] | Potency [7] | Potency [8]

CC(C)(C)S
inactive: Potency [1] | Potency [2] | outcome [3] | Potency [4] | Potency [9] | Potency [7]
active: Potency [5] 7.34 µM | Potency [10] 41.3 µM

CNCc1ccc(NC(=O)c2c[nH]c3c2C(=O)CCC3)cc1
active: Potency [6] 31.7 µM
inactive: Potency [1] | Potency [2] | outcome [3] | Potency [4] | Potency [5] | Potency [7]

COC(=O)Nc1nc2ccc(C(=O)C3CC3)cc2[nH]1
inactive: Potency [1] | outcome [3] | Potency [4] | Potency [5] | Potency [10] | Potency [7]
active: Potency [9] 8.41 µM | Potency [6] 10.2 µM

COC(=O)c1sccc1S(N)(=O)=O
inactive: Potency [1] | Potency [2] | outcome [3] | Potency [4] | Potency [9] | Potency [11] | Potency [6] | Potency [7] | Potency [8]
active: Potency [10] 79.6 µM

O=C(O)c1cc(Cl)cc(Cl)c1O
active: Potency [11] 28.3 µM
inactive: Potency [1] | Potency [2] | outcome [3] | Potency [4] | Potency [9] | Potency [10] | Potency [7] | Potency [8]

COc1ccc(N)c([N+](=O)[O-])c1
active: Potency [6] 8.94 µM
inactive: Potency [1] | outcome [3] | Potency [7]

C=Cc1ccc(OC(C)=O)cc1
inactive: Potency [1] | Potency [2] | outcome [3] | Potency [4] | Potency [5] | Potency [10] | Potency [11] | Potency [7]

CNS(=O)(=O)c1cc(C(=O)N2CCC(CCN3C4CCC3CC(n3c(C)nc5ccccc53)C4)(c3cccc(F)c3)CC2)c(Cl)cc1F (centres undefined)
inactive: outcome [3] | Potency [9] | Potency [6]
active: Potency [2] 17.2 µM | Potency [4] 13.7 µM | Potency [5] 25.2 µM | Potency [11] 17.8 µM

O=[N+]([O-])C1(Br)COCOC1
inactive: Potency [1] | outcome [3] | Potency [4]
active: Potency [2] 54.5 µM | Potency [10] 15.9 µM | Potency [11] 7.1 µM | Potency [6] 15.9 µM | Potency [7] 54.9 µM

CC(CCc1ccc(O)cc1)NCCc1ccc(O)c(O)c1 (centres undefined)
inactive: Potency [1] | outcome [3] | Potency [4] | Potency [9] | Potency [11] | Potency [6] | Potency [8]
active: Potency [5] 15.5 µM | Potency [7] 13.4 µM

O=C(O)CCCc1c[nH]c2ccccc12
inactive: Potency [1] | outcome [3] | Potency [4] | Potency [9] | Potency [5] | Potency [11] | Potency [6] | Potency [7] | Potency [8]

Nc1nc(-c2ccc([N+](=O)[O-])cc2)cs1
active: Potency [9] 9.79 µM | Potency [10] 3.6 µM | Potency [6] 5.08 µM
inactive: Potency [1] | outcome [3] | Potency [7]

CCCCCCCCCCCCCOS(=O)(=O)O
inactive: Potency [1] | outcome [3] | Potency [4] | Potency [10] | Potency [6] | Potency [7]

COC(=O)C1=C(C)NC(C)=C(C(=O)OC(C)(C)CN(C)CCC(c2ccccc2)c2ccccc2)C1c1cccc([N+](=O)[O-])c1 (centres undefined)
active: Potency [2] 16.8 µM | Potency [12] 3.98 µM | Potency [5] 4.36 µM | Potency [10] 1.38 µM | Potency [11] 2.45 µM | Potency [7] 2.39 µM
inactive: Potency [1] | outcome [3]
